This is an account of results in PubChem BioAssay.

The structures appear in SMILES notation. Active and inactive are the calls of the source.

Assay [1] can be described thus: binders of probe aFSTL3 on microarray, primary screen, stem cell growth factor project, biochemical, small-molecule microarray, fluorescence 635/667 (AID 1064).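 Also: measures binding of the biotinylated anti-FSTL3 antibody to printed compounds.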 The conditions noted are these: higher = more signal; small-molecule microarray, probe aFSTL3, fluorescence unless noted.
Assay [2] is described as follows: binders from COS7 lysate, DM2A8 probe, primary screen, torsin A project, cell lysate, small-molecule microarray, fluorescence 635/667 (AID 1065). As to conditions: higher = more signal; small-molecule microarray, COS7 cell lysate, probe DM2A8, fluorescence, COS7 lysate expressing mutant human TOR1A unless noted.
Assay [3] in a line: binders of probe aFGF2 on microarray, primary screen, stem cell growth factor project, biochemical, small-molecule microarray, fluorescence 635/667 (AID 1067).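 Also: measures binding of biotinylated aFGF2 protein to printed compounds on slides; z-score merges feature fluorescence and signal-to-noise across triplicate slides.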 As to conditions: higher = more signal; small-molecule microarray, probe aFGF2, fluorescence unless noted.
A short description of assay [4]: binders of probe aFGF10 on microarray, primary screen, stem cell growth factor project, biochemical, small-molecule microarray, fluorescence 635/667 (AID 1071).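 Also: score merges 667 nm spot intensity and signal to noise from triplicate slides.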 As to conditions: higher = more signal; small-molecule microarray, probe aFGF10, fluorescence unless noted.
Assay [5] deals with Neurogenic locus notch homolog protein 2 (Homo sapiens) (UniProt Q04721). Put plainly: Notch2 binders on small-molecule microarrays, primary screen, biochemical, small-molecule microarray, 635 nm fluorescence, stem cell growth factors (AID 1073). The conditions noted are these: Notch2 binding, higher = more signal.
Assay [6] has as its target Pro-neuregulin-1, membrane-bound isoform (Homo sapiens) (UniProt Q02297). Put plainly: NRG1 binders on small-molecule microarrays, primary screen, psychiatric disease protein project, biochemical, small-molecule microarray, fluorescence 635/667 (AID 1075).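 Also: score combines 667 nm spot fluorescence with signal to noise.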 As to conditions: NRG1 binding, 635 nm fluorescence, higher = more signal.
Assay [7] concerns Neuregulin-1 EGF-like domain. Put plainly: binders of neuregulin-1 EGF-like domain, primary screen, biochemical, small-molecule microarray, 635 nm fluorescence (AID 1081).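 Also: binding of the protein to compounds printed on small-molecule microarray slides.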 The conditions noted are these: small-molecule microarray binding, higher = more signal.
Assay [8] is described as follows: FRG1 promoter luciferase signal modulators, primary screen, FRG1 inhibition for FSHD, cell-based, C2C12 myotubes, firefly/Renilla luciferase, luminescence (AID 1084). The conditions noted are these: higher = more signal, called active from +8 up or from −8 down unless noted.
Assay [9] can be described thus: binders of probe aFST on microarray, primary screen, stem cell growth factor project, biochemical, small-molecule microarray, fluorescence 635/667 (AID 1086).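 Also: score merges 667 nm fluorescence with signal-to-noise of each printed compound spot.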 As to conditions: higher = more signal.
The nature of assay [10]: binders of probe aHhip on microarray, primary screen, stem cell growth factor project, biochemical, small-molecule microarray, fluorescence 635/667 (AID 1087).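 Also: score merges spot fluorescence at 667nm with spot signal to noise ratio.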 The conditions noted are these: higher = more signal.
Assay [11] concerns PRMT1 (protein arginine N-methyltransferase 1). Put plainly: PRMT1 binders on small-molecule microarrays, primary screen, biochemical, small-molecule microarray, 635 nm fluorescence (AID 1088).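 Also: binding of Prmt1 protein to compounds spotted on small-molecule microarray slides.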 As to conditions: small-molecule microarray binding, higher = more signal.
Assay [12] in a line: yeast growth modulation, basal conditions, primary screen, YJM789 clinical isolate, OD600, 24 h (AID 1089).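 Also: growth of clinical yeast isolate S. cerevisiae YJM 789 seeded 1000 cells per well; test concentration not given here.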 The conditions noted are these: S. cerevisiae YJM789 growth; higher = more signal, called active from +8 up or from −8 down unless noted.
A short description of assay [13]: fission yeast growth modulation, primary screen, strain 972, OD600, 24 h, no modulator (AID 1090).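 Also: basal condition with compound alone and no growth modifier present; test concentration not given here.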 As to conditions: S. pombe 972 growth; higher = more signal, called active from +8 up or from −8 down unless noted.
Assay [14] in a line: S. cerevisiae growth modulation with rapamycin, primary screen, strain BY4716, OD600, 96 h (AID 1091). Also: test concentration not given here. The conditions noted are these: higher = more signal, called active from +8 up or from −8 down unless noted.
Assay [15] has as its target Torsin-1A-interacting protein 2 (Homo sapiens) (UniProt Q8NFQ8). Put plainly: LULL1 binders on small-molecule microarray, primary screen, cell lysate, human LULL1 lysate, 635/667 nm fluorescence (AID 1092).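 Also: score merges per-feature 667 nm fluorescence with signal-to-noise.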 As to conditions: hLULL1 lysate binding, 635 nm fluorescence, higher = more signal.
Assay [16] is described as follows: E. coli growth modulation, two-sided OD650, primary screen, E. coli filamentation project, strain DRC41, 24 h (AID 1093).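 Also: MC1000 strain lacking acrAB efflux and sulA so SOS filamentation is blocked; test concentration not given here.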 The conditions noted are these: OD650, 24 h; higher = more signal, called active from +8 up or from −8 down unless noted.
A short description of assay [17]: small-molecule microarray binders of probe aLefty2, primary screen, biochemical, biotinylated probe, 635/667 nm fluorescence (AID 1094).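 Also: score merges spot fluorescence near 667 nm with spot signal-to-noise ratio.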 As to conditions: higher = more signal; small-molecule microarray, probe aLefty2, fluorescence unless noted.
In assay [18] the test system is Noggin (protein binding on small-molecule microarray). Put plainly: Noggin binders on small-molecule microarray, primary screen, biochemical, 635/667 nm fluorescence (AID 1095).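 Also: score merges 667 nm feature fluorescence with signal to noise over triplicate slides.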 The conditions noted are these: 635 nm fluorescence, higher = more signal.
Assay [19] concerns the target Neurogenic locus notch homolog protein 3 (Homo sapiens) (UniProt Q9UM47). Put plainly: NOTCH3 binders on small-molecule microarray, primary screen, biochemical, 635/667 nm fluorescence (AID 1096). The conditions noted are these: NOTCH3 binding, 635 nm fluorescence, higher = more signal.
A short description of assay [20]: small-molecule microarray binders of probe aEGFR, primary screen, biochemical, biotinylated probe, 635/667 nm fluorescence (AID 1097).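 Also: probe is a biotinylated anti-EGFR antibody binding compounds printed on slides; score combines fluorescence near 667 nm and signal to noise of each spot.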 The conditions noted are these: higher = more signal; small-molecule microarray, probe aEGFR, fluorescence unless noted.

Neurogenic locus notch homolog protein 2 (Homo sapiens), sequence (Q04721 whole entry, looked up, canonical isoform): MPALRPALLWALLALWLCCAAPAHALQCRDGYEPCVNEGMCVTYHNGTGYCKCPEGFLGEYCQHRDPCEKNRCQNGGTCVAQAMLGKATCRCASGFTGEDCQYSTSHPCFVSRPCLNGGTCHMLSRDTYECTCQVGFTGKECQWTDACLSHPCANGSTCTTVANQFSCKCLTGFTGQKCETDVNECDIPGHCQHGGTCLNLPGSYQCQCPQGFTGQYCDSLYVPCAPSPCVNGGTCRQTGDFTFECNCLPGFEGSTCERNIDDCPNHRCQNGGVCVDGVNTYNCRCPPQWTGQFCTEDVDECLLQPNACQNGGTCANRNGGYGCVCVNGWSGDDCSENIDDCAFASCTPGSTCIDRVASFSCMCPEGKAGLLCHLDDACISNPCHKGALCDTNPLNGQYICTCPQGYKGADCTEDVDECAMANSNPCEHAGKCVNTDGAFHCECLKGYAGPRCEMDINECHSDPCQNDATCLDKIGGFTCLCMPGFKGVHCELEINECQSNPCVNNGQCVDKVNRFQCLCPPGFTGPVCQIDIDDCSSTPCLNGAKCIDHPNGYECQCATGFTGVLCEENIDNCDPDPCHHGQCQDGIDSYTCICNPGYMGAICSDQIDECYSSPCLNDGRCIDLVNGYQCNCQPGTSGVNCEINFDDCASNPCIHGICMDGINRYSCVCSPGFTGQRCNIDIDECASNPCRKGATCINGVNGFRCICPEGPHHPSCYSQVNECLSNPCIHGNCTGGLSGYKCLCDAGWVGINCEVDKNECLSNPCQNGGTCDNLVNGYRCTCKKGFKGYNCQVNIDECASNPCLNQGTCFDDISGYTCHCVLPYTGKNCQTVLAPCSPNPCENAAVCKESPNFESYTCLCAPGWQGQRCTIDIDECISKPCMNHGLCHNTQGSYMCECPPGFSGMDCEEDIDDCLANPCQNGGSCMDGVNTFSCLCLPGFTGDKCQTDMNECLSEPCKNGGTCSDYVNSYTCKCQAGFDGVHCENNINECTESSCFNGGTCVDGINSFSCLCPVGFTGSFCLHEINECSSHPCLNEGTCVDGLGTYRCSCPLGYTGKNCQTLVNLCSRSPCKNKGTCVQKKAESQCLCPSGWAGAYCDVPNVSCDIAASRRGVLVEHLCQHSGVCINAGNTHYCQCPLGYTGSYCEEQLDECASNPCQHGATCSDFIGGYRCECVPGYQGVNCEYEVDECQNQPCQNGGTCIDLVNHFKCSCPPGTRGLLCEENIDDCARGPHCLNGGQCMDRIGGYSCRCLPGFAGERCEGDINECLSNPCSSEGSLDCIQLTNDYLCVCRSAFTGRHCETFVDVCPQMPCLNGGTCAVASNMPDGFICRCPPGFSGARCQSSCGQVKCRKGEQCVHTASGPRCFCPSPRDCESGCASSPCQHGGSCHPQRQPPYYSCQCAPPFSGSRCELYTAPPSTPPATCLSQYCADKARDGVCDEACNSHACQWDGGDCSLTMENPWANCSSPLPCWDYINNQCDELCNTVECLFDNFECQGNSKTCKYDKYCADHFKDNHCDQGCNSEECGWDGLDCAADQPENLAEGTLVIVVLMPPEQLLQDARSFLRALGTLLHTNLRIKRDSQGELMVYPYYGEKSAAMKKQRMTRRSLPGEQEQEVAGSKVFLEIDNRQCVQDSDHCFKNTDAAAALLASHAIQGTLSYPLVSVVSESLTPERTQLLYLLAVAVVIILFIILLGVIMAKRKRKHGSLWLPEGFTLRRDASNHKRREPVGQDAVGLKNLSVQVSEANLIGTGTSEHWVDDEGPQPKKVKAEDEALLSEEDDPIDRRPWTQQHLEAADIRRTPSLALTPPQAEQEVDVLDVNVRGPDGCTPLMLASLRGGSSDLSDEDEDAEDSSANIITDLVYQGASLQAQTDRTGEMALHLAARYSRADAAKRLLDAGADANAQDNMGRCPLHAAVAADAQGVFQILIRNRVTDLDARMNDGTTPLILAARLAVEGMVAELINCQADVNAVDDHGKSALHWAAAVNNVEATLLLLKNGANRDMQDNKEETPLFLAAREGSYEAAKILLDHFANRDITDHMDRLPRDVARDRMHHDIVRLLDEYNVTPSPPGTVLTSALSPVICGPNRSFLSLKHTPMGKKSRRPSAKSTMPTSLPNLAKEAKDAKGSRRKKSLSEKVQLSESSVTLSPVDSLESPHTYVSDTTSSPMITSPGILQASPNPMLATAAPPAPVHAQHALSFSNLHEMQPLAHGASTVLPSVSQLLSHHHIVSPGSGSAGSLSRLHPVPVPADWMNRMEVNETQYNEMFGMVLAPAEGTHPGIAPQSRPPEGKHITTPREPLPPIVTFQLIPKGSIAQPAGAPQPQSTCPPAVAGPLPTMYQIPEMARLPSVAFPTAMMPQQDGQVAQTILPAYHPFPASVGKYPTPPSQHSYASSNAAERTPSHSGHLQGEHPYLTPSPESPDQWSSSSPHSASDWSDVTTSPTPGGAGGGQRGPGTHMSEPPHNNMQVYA
Neurogenic locus notch homolog protein 3 (Homo sapiens), sequence (Q9UM47 whole entry, looked up): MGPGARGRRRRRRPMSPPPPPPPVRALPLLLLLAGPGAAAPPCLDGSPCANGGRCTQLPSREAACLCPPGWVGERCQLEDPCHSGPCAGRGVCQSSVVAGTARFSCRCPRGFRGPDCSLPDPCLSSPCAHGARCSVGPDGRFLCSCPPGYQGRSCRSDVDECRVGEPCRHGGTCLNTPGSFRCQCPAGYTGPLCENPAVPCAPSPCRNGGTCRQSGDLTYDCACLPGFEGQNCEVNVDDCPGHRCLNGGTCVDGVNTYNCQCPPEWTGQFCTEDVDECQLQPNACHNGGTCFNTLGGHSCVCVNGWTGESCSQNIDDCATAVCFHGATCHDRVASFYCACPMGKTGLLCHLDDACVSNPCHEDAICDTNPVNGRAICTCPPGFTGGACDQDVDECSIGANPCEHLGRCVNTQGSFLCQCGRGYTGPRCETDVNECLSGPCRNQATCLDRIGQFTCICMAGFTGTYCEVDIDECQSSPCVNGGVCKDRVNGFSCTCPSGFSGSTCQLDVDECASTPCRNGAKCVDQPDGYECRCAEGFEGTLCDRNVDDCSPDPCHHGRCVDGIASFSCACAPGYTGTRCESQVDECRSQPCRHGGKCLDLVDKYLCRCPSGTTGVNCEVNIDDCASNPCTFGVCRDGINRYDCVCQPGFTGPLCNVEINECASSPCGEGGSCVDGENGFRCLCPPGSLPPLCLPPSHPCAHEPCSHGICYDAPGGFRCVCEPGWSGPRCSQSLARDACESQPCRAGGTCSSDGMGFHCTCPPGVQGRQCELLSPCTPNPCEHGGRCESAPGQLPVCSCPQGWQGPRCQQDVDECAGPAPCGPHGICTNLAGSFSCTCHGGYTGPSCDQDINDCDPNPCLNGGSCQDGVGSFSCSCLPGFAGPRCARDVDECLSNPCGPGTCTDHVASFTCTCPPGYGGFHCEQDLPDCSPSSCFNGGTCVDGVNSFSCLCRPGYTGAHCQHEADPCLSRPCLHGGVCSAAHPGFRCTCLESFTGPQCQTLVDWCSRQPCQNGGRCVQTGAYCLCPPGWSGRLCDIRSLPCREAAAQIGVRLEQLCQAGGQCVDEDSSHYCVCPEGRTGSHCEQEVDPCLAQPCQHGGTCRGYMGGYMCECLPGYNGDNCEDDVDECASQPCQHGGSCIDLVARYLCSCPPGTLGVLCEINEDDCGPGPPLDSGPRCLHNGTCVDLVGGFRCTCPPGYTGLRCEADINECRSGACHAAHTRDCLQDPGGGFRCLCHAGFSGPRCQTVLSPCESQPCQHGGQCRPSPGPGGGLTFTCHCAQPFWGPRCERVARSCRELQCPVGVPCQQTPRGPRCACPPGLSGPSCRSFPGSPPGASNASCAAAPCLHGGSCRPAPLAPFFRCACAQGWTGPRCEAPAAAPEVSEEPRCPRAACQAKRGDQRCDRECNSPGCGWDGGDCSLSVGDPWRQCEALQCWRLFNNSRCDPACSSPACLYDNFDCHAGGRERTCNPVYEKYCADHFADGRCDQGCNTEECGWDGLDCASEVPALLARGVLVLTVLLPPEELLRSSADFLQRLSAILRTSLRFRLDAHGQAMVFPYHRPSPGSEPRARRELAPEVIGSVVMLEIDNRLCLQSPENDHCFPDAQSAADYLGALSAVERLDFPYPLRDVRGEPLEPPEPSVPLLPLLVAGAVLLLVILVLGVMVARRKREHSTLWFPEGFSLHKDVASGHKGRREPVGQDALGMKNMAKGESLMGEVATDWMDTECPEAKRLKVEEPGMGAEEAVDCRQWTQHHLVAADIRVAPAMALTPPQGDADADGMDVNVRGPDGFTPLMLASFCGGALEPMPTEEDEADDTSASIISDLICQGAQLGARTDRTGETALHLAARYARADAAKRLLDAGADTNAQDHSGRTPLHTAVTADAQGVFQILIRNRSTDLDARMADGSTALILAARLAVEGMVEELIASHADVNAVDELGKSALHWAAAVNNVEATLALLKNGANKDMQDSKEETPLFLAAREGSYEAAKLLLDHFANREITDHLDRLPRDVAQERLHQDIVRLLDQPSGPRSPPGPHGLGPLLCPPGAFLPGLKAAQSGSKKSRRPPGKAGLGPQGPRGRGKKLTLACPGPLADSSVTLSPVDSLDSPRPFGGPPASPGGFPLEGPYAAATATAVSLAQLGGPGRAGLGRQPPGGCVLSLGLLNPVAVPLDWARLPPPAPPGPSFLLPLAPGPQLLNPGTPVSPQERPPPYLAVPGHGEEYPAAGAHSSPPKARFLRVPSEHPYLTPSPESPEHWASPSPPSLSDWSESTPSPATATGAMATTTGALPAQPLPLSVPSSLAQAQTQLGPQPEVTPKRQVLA

Turning to `O=P(c1ccccc1)(c1ccccc1)N1CC2(CC2)CC(O)(c2ccccc2)C1` (stereo not given), the composite z-score in assay [1] was 0.234; in [2] it was -0.86; in [3], 0.0316; in [4], 0.862; in assay [5], 1.65; in assay [6], 0.963. Moreover, the composite z-score was 1.33 in assay [7]; 0.553 in [9]; 0.21 in assay [10]; -0.25 in [11]; 3.57 in assay [15]; -0.0208 in assay [17]. Further, the composite z-score was -0.62 in assay [18], 0.498 in assay [19] and 0.066 in [20]. The z-score is -2.28 (inactive) in assay [8]; -1.51 (inactive) in [12]; -1.4 (inactive) in assay [13]; -1.9 (inactive) in assay [14]; -0.0435 (inactive) in assay [16].

Consider `COC(=O)C1(C)C=C2C(=C(C)C(=O)C2C)CN1` (stereo not given), for which the composite z-score in assay [1] is 1.28; in assay [2], -0.297; in assay [3], -0.0627; in assay [4], -0.195; in assay [5] it was -0.483; in [6], 0.367. The composite z-score in assay [7] is 1.55; in assay [9], 0.706; in assay [10], 0.107; in [11] it was -0.289; in assay [15], -0.132; in [17], -0.0175. Also, the composite z-score in [18] is -1; in [19], -1.2; in assay [20], -0.139. The z-score in assay [8] is 3.71 (inactive); in [12] it was 0.957 (inactive); in assay [13] it was 0.437 (inactive); in assay [14] it was 1.14 (inactive); in [16], -1.5 (inactive).

Consider `CN1CCC(c2ccc(CO)cc2)=CC1c1cccs1` (stereo not given), for which the composite z-score in assay [1] is -0.182; in [2], -0.191; in [3] it was -0.128; in assay [4], -0.53; in assay [5], -0.131; in assay [6], 0.0188. Also, the composite z-score in [7] is 1.04; in assay [9] it was 0.13; in assay [10], -0.134; in assay [11], -0.534; in assay [15] it was -1.32; in assay [17], -0.166. The composite z-score is 0.269 in [18], 0.245 in assay [19] and -0.0828 in [20]. Moreover, the z-score in [8] was 1.68 (inactive); in assay [12] it was -0.539 (inactive); in assay [13] it was -2.27 (inactive); in assay [14], 2.81 (inactive); in assay [16] it was 0.358 (inactive).

For `C=C(CC1(C(C)NP(=O)(c2ccccc2)c2ccccc2)CC1)c1ccccc1` (stereo not given), the composite z-score in assay [1] is 0.21; in assay [2], -0.954; in assay [3] it was 0.208; in assay [4], 0.851; in assay [5] it was 1.01; in assay [6], 1.16. Also, the composite z-score in [7] was 0.714; in assay [9], 0.881; in [10], 0.113; in assay [11], 0.144; in assay [15] it was 3.44; in assay [17] it was -0.119. Besides, the composite z-score in [18] is -0.344; in [19] it was 0.673; in assay [20], -0.135. The z-score in assay [8] was -3.03 (inactive); in assay [12], -1.47 (inactive); in [13], -5.37 (inactive); in assay [14], -3 (inactive); in [16], -0.74 (inactive).

On to `CN1CCC(c2ccc(CO)cc2)=CC1C1CC1` (stereo not given), for which the composite z-score in [1] is -0.394; in assay [2], -0.0038; in assay [3] it was -0.158; in assay [4], -0.301; in [5] it was -0.616; in [6], -0.292. In addition, the composite z-score in assay [7] was 0.839; in assay [9], -0.337; in assay [10] it was -0.164; in assay [11], 0.142; in [15] it was -0.183; in [17], -0.308. Besides, the values for the composite z-score in [18], in [19] and in assay [20] were 0.062, -0.218 and -0.154, respectively. Further, the z-score was 0.666 (inactive) in assay [8]; -1.01 (inactive) in assay [12]; -1.39 (inactive) in [13]; 0.978 (inactive) in [14]; -0.409 (inactive) in assay [16].

Consider `C=C(CC1(CNP(=O)(c2ccccc2)c2ccccc2)CC1)c1ccccc1`, for which the composite z-score in assay [1] was 0.019; in assay [2], -0.115; in assay [3], 0.179; in assay [4] it was 0.33; in assay [5] it was 0.777; in [6], 1.69. Moreover, the composite z-score in [7] was 0.525; in assay [9], 0.622; in assay [10], -0.0618; in [11], -0.683; in [15], 1.98; in assay [17], -0.0934. Also, the composite z-score in assay [18] was -0.682; in assay [19], -0.343; in assay [20], -0.0493. Further, the z-score in assay [8] is -3.35 (inactive); in [12], 0.0836 (inactive); in assay [13] it was 1.79 (inactive); in assay [14] it was -0.165 (inactive); in assay [16] it was 0.0375 (inactive).

`CCOC(=O)[C@H]1CC=C2C(=O)Oc3ccc(Br)cc3[C@@H]21`: the composite z-score is 0.165 in [1]; 0.384 in assay [2]; -0.161 in assay [3]; -0.332 in assay [4]; -0.664 in assay [5]; 0.994 in assay [6]. The composite z-score was 0.727 in assay [7]; -0.598 in [9]; -0.134 in assay [10]; 1.41 in [11]; 2.61 in assay [15]; -0.183 in [17]. The composite z-score in assay [18] is -0.701; in [19], 0.428; in [20], -0.249. Besides, the z-score in assay [8] was -0.818 (inactive); in assay [12], -24.8 (active); in assay [13], -16.2 (active); in assay [14], -1.8 (inactive); in assay [16], -0.369 (inactive).
